Laboratory results: PubChem BioAssay AID504766 (The Scripps Research Institute Molecular Screening Center, 2011)
Out of some 340,000 compounds screened, about 3,400 (1%) were called active.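 How the source made its calls: active means inhibition above the mean over all tested compounds plus 3 SD (cut at about 4.2% in these data); inactive means the rest.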 Many of the other results were omitted from the sample, so actives are more common in it than they were.

molecular target: Nuclear receptor subfamily 0 group B member 1 (Homo sapiens) (UniProt P51843); assay: DAX1 (NR0B1) inhibitors, primary screen, cell-based, HEK293, Gal4-DAX1, luciferase luminescence (AID 504766); settings: HEK293 Gal4-DAX1 luciferase reporter, at 6.75 µM, hits give high values;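 further: 0% = DAX1-transfected cells with DMSO and 100% = empty-vector control cells with DMSO; inhibition shows as a rise in luminescence from relieved DAX1 repression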
Sequence (P51843 207-470 limits assumed): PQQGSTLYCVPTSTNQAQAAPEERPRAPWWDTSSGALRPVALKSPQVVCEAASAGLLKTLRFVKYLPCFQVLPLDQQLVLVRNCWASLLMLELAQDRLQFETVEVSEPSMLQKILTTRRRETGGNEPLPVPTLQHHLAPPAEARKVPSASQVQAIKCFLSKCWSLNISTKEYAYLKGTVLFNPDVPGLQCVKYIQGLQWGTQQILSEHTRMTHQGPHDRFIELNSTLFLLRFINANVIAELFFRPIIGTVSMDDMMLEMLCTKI

inhibition, active:
CCn1c(SCC(=O)NC2CCCC2)nnc1-c1ccoc1C 4.45%
Cc1cc2ccccc2n1CCC(=O)O 6.77%
COc1ccc(-c2nnc(SC(C)C#N)o2)cc1 (stereo not drawn) 4.68%
CCOC(=O)C1(C(F)(F)F)N=C(N(C)C)OC(N(C)C)=N1 5.05%
CC(C)=NN1C(=O)c2ccccc2NC1(C)C 5.58%
CC1=C(C)CC(C(=O)NC(C)CCc2ccccc2)C(C(=O)O)C1 (stereo not drawn) 4.67%
COc1ccc(-c2noc(-c3cccc(OC)c3OC)n2)cc1OC 4.33%

inhibition, inactive:
O=C(CCN1CCCCC1)Nc1ccc(F)c(F)c1 0.27%
CCc1nnc(NC(=O)c2ccco2)s1 1.93%
COC(=O)[C@H]1C[C@H](OC(=O)NCc2ccccc2)[C@@]2(O)CN(S(=O)(=O)c3ccc(C)cc3)CC2[C@H]1C(=O)OC (stereo partly drawn) 0.61%
O=C(O)CCn1c(Cc2ccccc2)nc2ccccc21 0.63%
CCc1ccc(NC(=O)CN2C(=O)CSC2=O)cc1 1.29%
O=C(CSc1ncn[nH]1)Nc1nc2c(F)c(F)c(F)cc2s1 0.83%
Cc1cc2ccccc2n1CCNC(=O)COc1ccc2ccccc2c1 -0.5%
Cc1ccc(S(=O)(=O)N2CCCCC2)cc1NC(=O)CCNC(=O)c1ccccc1Cl 0.48%
Nc1nnc(SCC(=O)Nc2ccc3nc(SCC(=O)Nc4ccccc4)sc3c2)s1 -3.13%
O=C1OCCC1=COCCCCOC=C1CCOC1=O -0.66%
CC1CCCCC1NC(=O)Cn1c(=O)cnc2ccccc21 (stereo not drawn) -1.16%
Cc1cccc(S(=O)(=O)N(C)C[C@@H]2OCc3cnnn3CCCC(=O)N([C@H](C)CO)C[C@@H]2C)c1 -0.51%
CSc1ncnc2c1ncn2CCCNCC1CCCCC1 -0.19%
Cc1ccc(S(=O)(=O)/N=C2\C=C(NS(=O)(=O)c3ccc(C)cc3)C(=O)c3ccccc32)cc1 -1.06%
COC(=O)c1sccc1NC(=O)c1ccc(Cl)cc1 0.77%
CCc1c(N=O)c(-c2ccccc2)n(O)[n+]1[O-] 0.23%
CCC(Oc1ccccc1)C(=O)OCC(=O)Nc1c(C)nn(-c2ccccc2)c1C (stereo not drawn) 0.21%
Oc1ccc(-c2cccc(-c3ccc(O)cc3)c2)cc1 2.72%
O=S1(=O)CCN(C2CCCCCCCCCCC2)CC1 -0.26%
CC1=C(C(=O)N(C)C)CC(CC(=O)NCCc2ccccn2)C(=O)N1CCC1=CCCCC1 (stereo not drawn) 1.44%
COc1cccc(OC)c1C(=O)N1CCN(Cc2ccccc2F)CC1 2.65%
